# Assay outcomes: PubChem BioAssay, several laboratories
# FID counter: fluorescent intercalator displacement, NS3 helicase counter-screen; DNA fluorescent intercalator displacement, fluorescence; inhibition, % at 7.9 µM; 290,000 compounds, 0.17% hits; AID 1845; in the data active means inhibition above about 37%;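 further: higher means more ethidium bromide displaced from hairpin DNA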
# MEKK3 PB1 HTS: MEKK3-MEK5 PB1 interaction, increase or decrease; Q99759; bead-based flow cytometry, Alexa488-MEK5 binding to MEKK3; actives lie on both sides; 0 = blocked by unlabeled MEK5, 100 = vehicle; binding response (% of control), % at 10 µM; 290,000 compounds, 1.4% hits; AID 1529;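 active means binding response more than 3 SD above or below the average of its plate-row segment, actives on both sides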;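 further: Alexa488 bead fluorescence after subtracting the streptavidin-only scavenger bead signal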
# MEKK2 mut-MEK5: signal of MEK5 binding to mutant human MEKK2 PB1 domain; bead flow cytometry, Alexa488-MEK5 binding to MEKK2 mutant; percent response, % at 10 µM; 290,000 compounds, 0.35% hits; AID 1530; in the data active means percent response above about 24%, passing the limit was not always enough
# dFosB activator: enhances mouse delta FosB homodimer DNA binding; P13346; purified delta FosB, TAMRA-CDK5 oligo fluorescence polarization; percent of positive-control signal above neutral wells; activation, % at 25 µM; 340,000 compounds, 0.99% hits; AID 493131;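 active means mean activation above about 17%, with every replicate also reaching it, limit read from the data, passing the limit was not always enough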
# Target sequence (P13346 whole entry, looked up): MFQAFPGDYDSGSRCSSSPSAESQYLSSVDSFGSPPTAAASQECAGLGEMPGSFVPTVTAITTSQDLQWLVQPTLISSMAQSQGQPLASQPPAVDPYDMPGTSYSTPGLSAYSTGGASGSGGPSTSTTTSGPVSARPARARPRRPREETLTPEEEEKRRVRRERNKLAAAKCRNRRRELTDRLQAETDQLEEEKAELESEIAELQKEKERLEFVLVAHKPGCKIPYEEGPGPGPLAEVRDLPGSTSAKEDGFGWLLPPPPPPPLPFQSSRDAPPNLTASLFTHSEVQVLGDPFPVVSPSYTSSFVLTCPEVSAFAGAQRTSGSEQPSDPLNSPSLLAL
# MEKK2 WT-MEK5: raises or lowers MEK5 binding to wildtype human MEKK2 PB1 domain; Q9Y2U5; bead flow cytometry, Alexa488-MEK5 binding to MEKK2 WT; actives lie on both sides; binding response (% of control), % at 10 µM; 290,000 compounds, 1.1% hits; AID 1531; in the data active means binding response below about 67% or above about 130%
# Numbers stand for hits; – = inactive; ? = inconclusive; · = no result given; ! = a repeat was not active; [ ] = another dose, or the depositor's remark. Rows were chosen to be rich in hits. Some 2.9% of all compounds tested hit in one or more screens of this group.
SMILES,FID counter,MEKK3 PB1 HTS,MEKK2 mut-MEK5,dFosB activator,MEKK2 WT-MEK5
C=C(CN(C)C)C(=O)c1ccc(OC2OC(COC(C)=O)C(OC(C)=O)C(OC(C)=O)C2OC(C)=O)cc1 (stereo unspecified),·,·,·,21,·
CSc1nc(O)cc(=O)n1-c1ccc(F)cc1,–,–,–,–,–
O=C(COC(=O)c1cc(Br)ccc1O)NNC(=O)c1cccs1,·,·,·,29,·
CCCCN(CC)CCNC(=O)CCC(=O)Nc1ccc2nc(N3CCN(C)CC3)cc(C)c2c1,41,–,–,–,–
COc1ccc(C(CNC(=O)c2oc3cc(C)c(Cl)cc3c2C)N2CCCCC2)cc1 (stereo unspecified),–,–,37,–,169
CCCC(CCC)C(=O)Nc1ccc2c(c1)N(C(=O)CN1CCN(C)CC1)c1ccccc1CC2,49,–,–,–,–
COc1ccc(CCNC(=O)C(=O)Nc2ccc3c(c2)OCO3)cc1OC,–,–,–,–,–
CC1(C)CSC(C)(C)C(=O)N1,·,·,·,–,·
CCOc1ccc(-c2nnn(CC(=O)NCc3ccc(OC)cc3)n2)cc1OCC,–,–,–,29,–
O=C(O)c1ccc2c(c1)C(=O)N(c1cccc(C(=O)/C=C/c3ccccc3)c1)C2=O,–,–,–,–,–
Cc1cccc(CN2C(=O)/C(=C\c3ccc(C(=O)NCCCN4CCN(C)CC4)cc3)Oc3ccccc32)c1,–,–,36,–,162
CN(C)c1nc(NCc2ccccc2)nc(N/N=C/c2ccc(Br)cc2)n1,–,–,–,–,–
CN(C)CCC(c1ccccc1)c1ccccn1 (stereo unspecified),–,–,–,–,–
CN1CCN(C(=O)c2ccc3c(c2)N(C)C(=O)/C(=C/c2cccc(Cl)c2)S3)CC1,–,–,–,–,137
CC1CN(c2nc3ccccc3nc2C(C#N)C(=O)OC2CCCCC2)CC(C)O1 (stereo unspecified),–,–,–,–,–
O=C(Nc1ccccc1C(=O)NCCCN1CCOCC1)c1ccc(F)cc1,–,1.0[inhibitor],–,–,-2.0[inhibitor]
COc1cccc(/C=C2\SC(=S)N(C(C(=O)O)c3ccccc3)C2=O)c1OC (stereo unspecified),–,–,–,–,-4.0
COc1ccc(OC)c(Nc2nc(NCCCN(C)C)nc(N)c2[N+](=O)[O-])c1,41,–,–,24,–
O=S(=O)(Nc1ccc(N2CCCCC2)cc1)c1ccc(F)cc1F,–,–,–,·,-10
CN1CCN(CCCNC(=O)c2ccc(/C=C3\Oc4ccccc4N(Cc4ccccc4F)C3=O)cc2)CC1,–,–,29,–,159
CC1=CC(=C(C#N)C#N)C=C(C)N1CCN1CCN(C(=O)Nc2cccc(Cl)c2)CC1,–,–,–,30,–
NC(=O)c1ccsc1NC(=O)COC(=O)Cc1ccccc1Cl,·,·,·,–,·
CC(=O)Nc1ccc(S(=O)(=O)Oc2cccc(/C=C3\SC(N)=NC3=O)c2)cc1,–,–,–,33,–
Cc1cccc(NC(=S)N(CCCN(C)C)Cc2cc3cc4c(cc3[nH]c2=O)OCO4)c1,38,–,–,–,–
COc1ccc(C(O)Cn2c(=N)n(CCCN(C)C)c3ccccc32)cc1 (stereo unspecified),38,–,–,–,–
SMILES,FID counter,MEKK3 PB1 HTS,MEKK2 mut-MEK5,dFosB activator,MEKK2 WT-MEK5
COc1ccc2c([N+](=O)[O-])c(Cl)[nH]c2c1,–,–,–,–,-6.0
COc1ccc(NC(=O)C2CC(=O)N=C(N)S2)cc1 (stereo unspecified),–,–,–,–,-11
Cc1ccc2nccc(C(=O)N3CCCC(Nc4ccc(C)c(C)c4)C3)c2c1 (stereo unspecified),–,–,–,–,–
O=C(NCc1n[nH]c(=S)n1-c1ccc(Br)cc1)c1ccc(S(=O)(=O)N2CCCCC2)cc1,–,–,–,–,–
Cn1c(=NC(=O)CS(=O)(=O)c2ccccc2)sc2ccccc21,·,·,·,–,·
Cc1cc(Nc2cccc(Cl)c2Cl)n2ncnc2n1,–,–,–,–,–
COc1cccc2c1C(=O)c1c(O)c3c(c(O)c1C2=O)C[C@@](O)(C(=O)CO)C[C@@H]3O[C@H]1C[C@H](N)[C@H](O)[C@H](C)O1,59,47![inhibitor],–,–,50![inhibitor]
O=C(Nc1ccccc1)C(=O)c1c[nH]c2ccccc12,–,–,–,–,–
NC(=S)N=Nc1c(O)n(CCCl)c2ccccc12,–,–,–,–,–
COc1ccc(NC(=O)CNC(=O)N2CC(=O)Nc3ccccc32)cc1OC,–,–,–,–,–
COc1cccc(CNC(=O)COC(=O)c2cccc(S(=O)(=O)N3CCCC3)c2)c1,·,·,·,–,·
CC(=O)Nc1ccc(NC(=O)CCCc2ccccc2)cc1,–,–,–,–,–
CC1=CC(C)C2COC(c3ccc[n+](C)c3)C1C2C (stereo unspecified),–,–,–,–,–
Cc1ccc(C(=O)N/C(=C\c2ccc(-c3ccccc3[N+](=O)[O-])o2)C(=O)NCCN(C)C)cc1,–,–,–,–,–
CCOC(=O)Nc1ccc2c(c1)N(CCCN(C)C)c1ccccc1CC2,–,–,–,–,–
COc1cc(C(=O)N/N=C/c2ccc(OC)c(CN3CCN(c4ccc(F)cc4)CC3)c2)ccc1O,–,–,–,39,–
Cc1oc(C(C)(C)C)cc1C(=O)NC1CCN(Cc2ccccc2)CC1,–,–,–,–,–
COc1ccc(Cl)cc1NC(=O)C1Cc2ccccc2CN1S(C)(=O)=O (stereo unspecified),–,–,–,–,–
O=C(NC1=NCCS1)c1cc(-c2ccc(-c3ccccc3)cc2)nc2ccccc12,–,–,–,?,–
Nc1cccc2nc3ccccc3cc12,45,–,–,–,–
O=C(C1CCN(Cc2ccc(Cl)cc2)CC1)N1CCN(C(c2ccccc2)c2ccccc2)CC1,–,–,–,–,145
CC(=O)N1CC(C)Sc2ccc(S(=O)(=O)NC(C)c3ccccc3)cc21 (stereo unspecified),–,80[inhibitor],–,–,64[inhibitor]
Nc1ccc2nc(COc3ccccc3)[nH]c2c1,–,–,–,–,–
CCN(CC)c1ccc(N=Cc2c(C)[nH]c3ccccc23)cc1,–,75[inhibitor],–,–,–
CCc1ccccc1NC(=S)N(CCCN(C)C)Cc1cc2cc3c(cc2[nH]c1=O)OCO3,43,–,–,–,–
SMILES,FID counter,MEKK3 PB1 HTS,MEKK2 mut-MEK5,dFosB activator,MEKK2 WT-MEK5
O=S1(=O)N=C(Nc2ccc(N3CCOCC3)cc2)c2ccccc21,–,–,–,–,37
COc1ccc(/C(C)=N/NC2=NCCN2)cc1Cl,–,–,–,–,–
CCc1ccc(NC(=O)C2CC(=O)N=C(N)S2)cc1 (stereo unspecified),–,–,–,–,–
CC(C(=O)NCCc1ccc(F)cc1)N1CCN(Cc2ccccc2)CC1 (stereo unspecified),–,–,–,–,–
Cc1ccc2nc(-c3ccc(NC(=O)COC(=O)c4ccc([N+](=O)[O-])o4)cc3)sc2c1,–,–,–,–,–
CCC(=O)Nc1ccc(OCc2nnc3c4ccccc4c(C)nn23)cc1,–,–,–,–,–
COCCCNc1nc(N)c([N+](=O)[O-])c(Nc2cc(OC)ccc2OC)n1,–,–,–,–,–
O=C(CC(C(=O)O)P(=O)(c1ccccc1)c1ccccc1)c1ccccc1 (stereo unspecified),–,–,–,–,–
Cc1ccc(/C=N/NC(=O)c2nnn(-c3nonc3N)c2CSc2ccccc2)s1,–,–,–,–,–
